Results on 53 compounds are retold here after PubChem BioAssay AID1721 (National Center for Advancing Translational Sciences (NCATS), 2009).

Among all 290,000 compounds or so, about 1,100 (0.38%) were called active. A call without a number means that no potency is given here. This excerpt belongs to a sample that is enriched for actives. Values without a mark were called inactive. Calls follow the shape of the dose curve; as a rule, active = well fitted inhibition curve with a large enough effect; inconclusive = small, poorly fitted or top-dose-only effect, or another doubt; inactive = no such curve, though single readings can be large or run the other way.
Potency is read from the fitted curve at half-maximal effect.

Chain of Pyruvate kinase (Leishmania mexicana) (Q27686 whole entry, looked up): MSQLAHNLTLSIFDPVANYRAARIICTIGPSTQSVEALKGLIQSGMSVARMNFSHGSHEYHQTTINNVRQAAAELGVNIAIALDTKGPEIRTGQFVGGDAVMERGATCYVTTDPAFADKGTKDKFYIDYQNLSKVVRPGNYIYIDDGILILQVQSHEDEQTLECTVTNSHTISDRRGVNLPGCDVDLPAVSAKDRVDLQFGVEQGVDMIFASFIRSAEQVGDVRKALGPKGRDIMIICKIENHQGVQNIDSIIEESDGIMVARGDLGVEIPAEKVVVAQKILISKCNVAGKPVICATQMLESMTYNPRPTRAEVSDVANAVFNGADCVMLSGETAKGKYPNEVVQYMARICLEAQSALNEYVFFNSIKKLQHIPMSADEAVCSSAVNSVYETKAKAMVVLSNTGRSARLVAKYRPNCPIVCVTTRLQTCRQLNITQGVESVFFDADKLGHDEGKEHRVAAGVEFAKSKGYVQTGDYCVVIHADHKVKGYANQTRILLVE

This test deals with Pyruvate kinase (Leishmania mexicana) (UniProt Q27686). Description: qHTS Assay for Inhibitors of Leishmania Mexicana Pyruvate Kinase (LmPK). As to conditions: purified LmPK, Kinase-Glo ATP luminescence, 1 h; series mostly up to 57.5 µM. An excerpt:
NIH Chemical Genomics Center [NCGC] Malcolm Walkinshaw, Hugh Morgan, Linda Gilmore University of Edinburgh, UK MLPCN Grant: 1 R03 MH085697-01 NCGC Assay Overview: Pyruvate kinase (L. Mexicana) (LmPK) enzyme was supplied as a highly purified (>95% pure) sulphate-free preparation from University of Edinburgh, UK and assayed for its ability to generate ATP from ADP using phosphoenolpyruvate (PEP) as a substrate. ATP generation was detected in a coupled reaction by luciferase-mediated luminescence, an ATP-dependent process. […] The enzyme was assayed at an intermediate level of activity to screen for both inhibitors and activators.
NCGC Assay Protocol Summary: Three uL of enzyme mix (kept on ice) in assay buffer (50 mM Imidazole pH7.2, 50 mM KCl, 7 mM MgCl2, 0.01% Tween 20, 0.05% BSA) containing PEP (0.5 mM final concentration) and LmPK (0.1 nM final concentration) was dispensed into white solid bottom 1,536 well microtiter plates. 23 nL of compound were delivered by a pin tool and 1 uL of ADP mix in assay buffer (r.t; 0.1 mM final ADP concentration) was added. Plates were incubated at room temperature for 1 hour. Two uL of detection mix (Kinase-Glo, Promega; at 4 degree Celsius protected from light) was added and luminescence read by a ViewLux (Perkin Elmer) at 1 second exposure/plate. Data were normalized to the uninhibited and AC100 inhibition (no enzyme). To monitor activation, the first column contained a five-fold concentration of LmPK (0.5 nM).
(In general: qHTS replaces the single test concentration by a dilution series.)
Regarding `COc1ccc(S(=O)(=O)NCCOc2ccccc2)cc1F`, the Potency result was “inactive”.

For `CC(=O)c1c(-c2ccccc2)c2ccccc2[nH]c1=O`, the Potency result is “inactive”.

`CC(C)N(C(=O)c1ccc(-c2ccccc2F)cc1)C(C)C`: the Potency result is “inactive”. In the case of `COc1ccc(-n2c(-c3ccc(OC)c(OC)c3)n[nH]c2=S)cc1`, the Potency was 20 µM (active).

As to `COc1ccc(-c2ccc(OC(=O)NC3CCS(=O)(=O)C3)cc2)cc1` (stereo not drawn), the Potency result was “inactive”. For `COc1ccc2cc(S(=O)(=O)Nc3ccccn3)ccc2c1`, the Potency result is “inactive”. With `O=C(Nc1ccccc1)c1ccc2c(c1)OCO2`, the Potency is 15.8 µM (active). For `O=c1c2ccccc2nc(-c2ccco2)n1-c1ccc(Br)cn1` the value was “inactive”; for `CCOc1ccc(N/C=C/C(=O)c2ccccc2)cc1`, “inactive”. To `COc1ccccc1C(=O)Nc1ccc(NC(=O)c2ccco2)c(C)c1` belongs 15.8 µM (active); to `CCn1cc(C(=O)N[C@@H](C)C(=O)NCCO)c(=O)c2cc3c(cc21)OCO3`, “inactive”; to `CN1CCN(c2ccc(NC(=O)c3ccccc3)cc2)CC1`, “inactive”. Consider `COC(=O)c1c(NC(=O)COC(=O)[C@@H](NS(=O)(=O)c2ccccc2)C(C)C)sc2c1CCC2`, for which the Potency result was “inactive”.

For `COC(=O)C(C)n1cnc2c(nnn2-c2ccc(F)cc2)c1=O` (stereo not drawn), the Potency entry is “inactive”. In the case of `Cc1cccc(N=C2NN=C(c3c[nH]c4ccccc34)CS2)c1`, the Potency result was “inactive”. For `Oc1ccc2ccccc2c1N=Nc1nccs1` the value was “inactive”; for `Oc1ccc(N=Nc2nccs2)c(O)c1`, 25.1 µM (active).

For the compound `CC1CCC(NC(=O)CN(C)S(=O)(=O)c2ccc3c(c2)c(=O)n(C)c(=O)n3C)CC1` (stereo not drawn), the Potency entry is “inactive”. To `COc1cccc(-c2nc3cc(C)ccc3o2)c1` belongs 14.1 µM (active); to `CC(=O)C1=C(O)C(=O)N(c2ccc(Br)cc2)C1c1ccc([N+](=O)[O-])cc1` (stereo not drawn), “inactive”; to `C=CCNc1nc(N)c([N+](=O)[O-])c(NC2CCCCC2)n1`, “inactive”. For `O=C(c1cc(-c2ccc(O)cc2)on1)N1CCOCC1` the value was “inactive”; for `CCn1c(SCC(=O)NC2CC2)nnc1-c1ccccc1OC`, “inactive”; for `O=C1CSC(=S)N1/N=C/c1ccc(O)c([N+](=O)[O-])c1`, 25.1 µM (active). To `COc1cccc(/C=C2\C=C(c3ccc(C)cc3)OC2=O)c1OC(C)=O` belongs “inactive”; to `Cc1cnc(NC(=O)CSc2c(Cl)cccc2Cl)s1`, “inactive”; to `COc1cccc(CCNC(=O)c2cccc(NC(=O)C3=C(C)OCCS3)c2)c1`, “inactive”.

With `Cc1ccc(C(=O)O/N=C(\N)c2ccccn2)cc1Cl`, the Potency entry was “inactive”. For `Cc1ccc(S(=O)(=O)N/N=C(\c2ccccc2)C2CC2)cc1`, the Potency entry was “inactive”. To `O=C(Cn1c(=S)nc2ccccn21)N1CCc2ccccc2C1` belongs “inactive”; to `S=c1[nH]nc(-c2cc(-c3ccccc3)n[nH]2)n1/N=C/c1c2ccccc2cc2ccccc12`, “inactive”; to `COc1ccccc1Cc1nc(-c2ccc(C)cc2)no1`, “inactive”. For `COc1ccc(C(=O)C[n+]2ccc(N)c(C)c2C)cc1` the value was 7.94 µM (active); for `COc1ccc(Sc2nc(-c3ccccc3)ncc2OC)cc1`, “inactive”; for `C[C@@H](NC(=O)OC(C)(C)C)c1nnc(S(=O)(=O)Cc2ccccc2)o1`, “inactive”.

Regarding `O=C(CN1CCCCCC1)Nc1c(Cl)cc(Cl)cc1Cl`, the Potency entry is “inactive”. To `O=C(Nc1nnc(C2CC2)s1)c1ccccn1` belongs 25.1 µM (active); to `O=C(C[n+]1ccccc1)N/N=C/c1ccc(O)cc1`, “inactive”; to `CCOc1cccc(/C=C/c2ccc3ccccc3n2)c1OC(C)=O`, “inactive”. Turning to `Cc1ccccc1Cn1c(=O)[nH]c2ccccc21`, the Potency result is “inactive”.

Take `CCOC(=O)c1c(S(=O)(=O)Nc2cccc(Cl)c2)c(C)n(C)c1C`: the Potency result is “inactive”.

Take `COc1cccc(C(=O)Nc2ccc(N3CCCC3)cc2)c1`: the Potency is 14.1 µM (active).

Regarding `O=C(Nc1ncc([N+](=O)[O-])s1)C1COc2ccccc2O1` (stereo not drawn), the Potency entry is “inactive”. For `CCOc1ccccc1NS(=O)(=O)c1cc2c3c(c1)C(C)C(=O)N3CCC2` (stereo not drawn), the Potency entry is “inactive”. For `O=C(NC(=S)NC1CCS(=O)(=O)C1)c1cccc([N+](=O)[O-])c1` (stereo not drawn), the Potency result is “inactive”. For `c1ccc(Cc2ccc(OCCn3ccnc3)cc2)cc1` the value was “inactive”. For `COc1cc(SC)ccc1C(=O)Nc1cc(C)ccn1`, the Potency result was “inactive”. For `c1ccc(-c2noc(-c3cccs3)n2)nc1` the value was 11.2 µM (active); for `O=C(NCCCNC(=O)c1ccccc1Cl)c1cnccn1`, “inactive”; for `Cc1cc(C(=O)N/N=C/c2ccc(O)c([N+](=O)[O-])c2)c(C)n1-c1ccc(F)cc1`, “inactive”. To `CCn1c(-c2ccncc2)n[nH]c1=S` belongs “inactive”. For `CCOc1cccc(/C=N/N2C(=O)CSC2=S)c1O` the value was “inactive”; for `COCCCNC(=S)NC(=O)c1ccc([N+](=O)[O-])cc1`, “inactive”.
